Where a name gives a salt, the structure may show the parent alone.
Experiments:
[1] = tested on: S. cerevisiae SK1 pCDA2-eGFP (USY613), sporulating; assay: CDA2-GFP sporulation assay sensitivity score (z-score vs DMSO controls); higher = stronger inhibition of sporulation, active = hit call of the paper;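 also: active if sensitivity score above 5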
[2] = tested on: S. cerevisiae NKY1551 his4x/his4B, sporulating; assay: HIS4 meiotic recombination assay sensitivity score (z-score vs DMSO controls); higher = stronger inhibition of sporulation/recombination, active = hit call of the paper;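 also: active if sensitivity score above 5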
[3] = tested on: S. cerevisiae AD1-9 (efflux-pump deficient), vegetative growth in YPD; assay: growth sensitivity score (doubling time z-score vs DMSO controls); higher = slower growth, strongly negative scores also mark growth inhibition (complete suppression), active = hit call of the paper
Outline: (§1)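 Saccharomyces cerevisiae strains BY4741 and AD1-9 were seeded in rich medium in microtiter plates at an OD600 of 0.065. Compounds were added at a 1:100 dilution of DMSO stock. Optical density was read every 15 min for 24 hours on a Tecan GENios reader. Average doubling time was the time taken to reach a set generation point divided by generation number, and the growth sensitivity score was (compound mean − DMSO-control mean)/DMSO-control SD, using eight DMSO controls per experiment.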

[4] = tested on: S. cerevisiae BY4741 (wild-type), vegetative growth in YPD; assay: as above
Outline: as §1

Compound | CDA2-GFP sporulation assay sensitivity score [1] | HIS4 meiotic recombination assay sensitivity score [2] | growth sensitivity score [3] | growth sensitivity score [4]
CCCCC1=NC2(CCCC2)C(=O)N1Cc1ccc(-c2ccccc2-c2nnn[nH]2)cc1 [Irbesartan] (stock concentration (mM, diluted 1:100): 10.1) | -0.17 (inactive) | -0.26 (inactive) | -0.82 (inactive) | -0.72 (inactive)
NC1CCN(c2nc3c(cc2F)c(=O)c(C(=O)O)cn3-c2ccc(F)cc2F)C1 (centres undefined) [Tosufloxacin tosylate] (stock concentration (mM, diluted 1:100): 7) | 1.34 (inactive) | -2.15 (inactive) | 1.02 (inactive) | -0.39 (inactive)
COc1ccc2c(c1)c(CC(=O)O)c(C)n2C(=O)c1ccc(Cl)cc1 [Indomethacin] (stock concentration (mM, diluted 1:100): 10.5) | 0.38 (inactive) | 0.4 (inactive) | 0.93 (inactive) | 0.62 (inactive)
CC(=O)NC[C@H]1CN(c2ccc(N3CCOCC3)c(F)c2)C(=O)O1 [Linezolide] (stock concentration (mM, diluted 1:100): 10) | 0.79 (inactive) | -0.83 (inactive) | 2.05 (active) | -1.67 (inactive)
CN1C(C(=O)Nc2ccccn2)=C(O)c2ccccc2S1(=O)=O [Piroxicam] (stock concentration (mM, diluted 1:100): 10) | -3.86 (inactive) | 0.11 (inactive) | 0.98 (inactive) | 0.09 (inactive)
C[C@@H](c1ncncc1F)[C@](O)(Cn1cncn1)c1ccc(F)cc1F [Voriconazole] (stock concentration (mM, diluted 1:100): 9.9) | -0.46 (inactive) | 0.14 (inactive) | 20.3 (active) | 43.3 (active)
NC(N)=NC(=O)c1nc(Cl)c(N)nc1N (stock concentration (mM, diluted 1:100): 8.2) | 6.05 (active) | 2.44 (inactive) | 4.88 (active) | 1.27 (inactive)
C[C@@H]1C[C@H]2[C@@H]3C[C@H](F)C4=CC(=O)C(Cl)=C[C@]4(C)[C@@]3(F)[C@@H](O)C[C@]2(C)[C@@]1(O)C(=O)CO [Halometasone monohydrate] (stock concentration (mM, diluted 1:100): 10) | 0.27 (inactive) | -1.12 (inactive) | 2.32 (active) | -0.26 (inactive)
CN1[C@@H]2CC[C@H]1C[C@@H](OC(=O)c1c[nH]c3ccccc13)C2 [Tropisetron hydrochloride] (stock concentration (mM, diluted 1:100): 7.7) | 1.1 (inactive) | 0.82 (inactive) | -2.07 | -0.89 (inactive)
CC(Cc1ccccc1)(NC(=O)CN)c1ccccc1 (centres undefined) [Remacemide] (stock concentration (mM, diluted 1:100): 10) | 2.76 (inactive) | -1.04 (inactive) | 4.61 (active) | -0.78 (inactive)
Cc1ccc(O)c([C@H](CCN(C(C)C)C(C)C)c2ccccc2)c1 [Tolterodine tartrate] (stock concentration (mM, diluted 1:100): 6.9) | 1.84 (inactive) | 4.21 (inactive) | 2.36 (active) | 0.36 (inactive)
Cc1sc(N)c(C(=O)c2cccc(C(F)(F)F)c2)c1C (stock concentration (mM, diluted 1:100): 10) | 11.1 (active) | 1.22 (inactive) | 143 (active) | 9.52 (active)
Cn1nnc2c(C(N)=O)ncn2c1=O [Temozolomide] (stock concentration (mM, diluted 1:100): 10) | -0.1 (inactive) | -0.54 (inactive) | -0.09 (inactive) | 1.92 (inactive)
O=C(O)CCc1nc(-c2ccccc2)c(-c2ccccc2)o1 [Oxaprozin] (stock concentration (mM, diluted 1:100): 10) | -0.84 (inactive) | -0.23 (inactive) | 5.72 (active) | 0.61 (inactive)
Cc1ncc([N+](=O)[O-])n1CC(O)CCl (centres undefined) [Ornidazole] (stock concentration (mM, diluted 1:100): 10) | -0.66 (inactive) | -0.66 (inactive) | -0.62 (inactive) | -2.78
Cc1occc(=O)c1O [Maltol] (stock concentration (mM, diluted 1:100): 10) | 1.2 (inactive) | 0.46 (inactive) | -1.16 (inactive) | -0.74 (inactive)
COc1ccc(CC(C)NCC(O)c2ccc(O)c(NC=O)c2)cc1 (centres undefined) [Formoterol fumarate dihydrate] (stock concentration (mM, diluted 1:100): 7) | 0.41 (inactive) | -1.68 (inactive) | -0.7 (inactive) | -0.1 (inactive)

Compound | CDA2-GFP sporulation assay sensitivity score [1] | HIS4 meiotic recombination assay sensitivity score [2] | growth sensitivity score [3] | growth sensitivity score [4]
CC(COc1ccccc1Cc1ccccc1)N1CCCCC1 (centres undefined) [Benproperine phosphate] (stock concentration (mM, diluted 1:100): 10) | 0.55 (inactive) | 7.79 (active) | 3.29 (active) | 6.41 (active)
CC(=O)[C@@]1(O)CC[C@H]2[C@@H]3C[C@H](C)C4=CC(=O)CC[C@]4(C)[C@H]3CC[C@@]21C [Medroxyprogesterone] (stock concentration (mM, diluted 1:100): 10) | -0.44 (inactive) | 0.24 (inactive) | 4.15 (active) | -0.01 (inactive)
OC[C@H]1O[C@@H](n2cnc3c(N[C@H]4CCC[C@@H]4O)ncnc32)[C@@H](O)C1O (some centres undefined) (stock concentration (mM, diluted 1:100): 10) | 2.98 (inactive) | 1.26 (inactive) | -0.69 (inactive) | -0.79 (inactive)
CC1(C)O[C@@H]2[C@@H](CO[C@@]3(COS(N)(=O)=O)OC(C)(C)O[C@@H]23)O1 [Topiramate] (stock concentration (mM, diluted 1:100): 10) | -1.32 (inactive) | 0.22 (inactive) | -0.81 (inactive) | -1.18 (inactive)
O=c1c(O[C@@H]2O[C@H](CO)[C@@H](O)[C@H](O)[C@H]2O)c(-c2ccc(O)c(O)c2)oc2cc(O)cc(O)c12 [Isoquercetrin] (stock concentration (mM, diluted 1:100): 10) | -1.49 (inactive) | -0.48 (inactive) | -0.6 (inactive) | 0.03 (inactive)
Cn1c(NCCN(CCO)CCCc2ccc([N+](=O)[O-])cc2)cc(=O)n(C)c1=O [Nifekalant hydrochloride] (stock concentration (mM, diluted 1:100): 9.2) | 0.47 (inactive) | -0.61 (inactive) | 0.65 (inactive) | -0.07 (inactive)
Clc1ccc(CO/N=C(\Cn2ccnc2)c2ccc(Cl)cc2Cl)c(Cl)c1 [Oxiconazole nitrate] (stock concentration (mM, diluted 1:100): 10) | 0.87 (inactive) | -3.02 (inactive) | 47.9 (active) | 66.3 (active)
CCCc1nc2c(C)cc(-c3nc4ccccc4n3C)cc2n1Cc1ccc(-c2ccccc2C(=O)O)cc1 [Telmisartan] (stock concentration (mM, diluted 1:100): 10) | -1.44 (inactive) | – | 43.7 (active) | 85.7 (active)
Cc1ncc([N+](=O)[O-])n1CCO [Metronidazole] (stock concentration (mM, diluted 1:100): 10) | 0.28 (inactive) | – | -0.99 (inactive) | -0.2 (inactive)
CN(C)CC/C=C1/c2ccccc2COc2ccc(CC(=O)O)cc21 [Olopatadine hydrochloride] (stock concentration (mM, diluted 1:100): 12.7) | 1.08 (inactive) | -0.7 (inactive) | – | -0.74 (inactive)
CCN1CCC[C@H]1CNC(=O)c1c(O)c(Cl)cc(Cl)c1OC [Raclopride] (stock concentration (mM, diluted 1:100): 10) | 0.74 (inactive) | – | -1.88 (inactive) | 0.66 (inactive)
Cc1ccc(NC(=O)c2ccc(CN3CCN(C)CC3)cc2)cc1Nc1nccc(-c2cccnc2)n1 [Imatinib mesylate] (stock concentration (mM, diluted 1:100): 8.4) | 7.85 (active) | – | 7.33 (active) | 0.53 (inactive)
NC(=O)N1c2ccccc2CC(=O)c2ccccc21 [Trileptal] (stock concentration (mM, diluted 1:100): 10) | – | -2.89 (inactive) | 1.04 (inactive) | 1.24 (inactive)
CC1(C)S[C@@H]2[C@H](/N=C/N3CCCCCC3)C(=O)N2[C@H]1C(=O)O [Mecillinam] (stock concentration (mM, diluted 1:100): 10) | 0.59 (inactive) | – | -0.02 (inactive) | 1.05 (inactive)
COc1ccc(-c2oc3c(CC=C(C)C)c(O[C@@H]4O[C@H](CO)[C@@H](O)[C@H](O)[C@H]4O)cc(O)c3c(=O)c2O[C@@H]2O[C@@H](C)[C@H](O)[C@@H](O)[C@H]2O)cc1 [Icariin] (stock concentration (mM, diluted 1:100): 10) | -1.61 (inactive) | 0.32 (inactive) | – | -1.71 (inactive)
CN1CCN(CCCN2c3ccccc3Sc3ccc(C(F)(F)F)cc32)CC1 [Trifluoperazine dihydrochloride] (stock concentration (mM, diluted 1:100): 10) | -0.39 (inactive) | – | – | –
Cc1cccc(CCN2CCC(C(=O)c3ccc(NS(C)(=O)=O)cc3)CC2)n1 (stock concentration (mM, diluted 1:100): 9.9) | -0.99 (inactive) | -3.32 (inactive) | – | -0.44 (inactive)

Source: the supplement of paper PMC3414501
